An excerpt weighted towards active compounds, which were near 0.54% of everything screened.
FadD28 FP inh: M. tuberculosis FadD28 bisubstrate binding inhibition; inhibition, % at 12.5 µM; actives 0.22% (n = 360,000); AID 588549; FadD28 bisubstrate probe binding, fluorescence polarization; in the data active = inhibition above about 8.5%, passing the limit was not always enough; inconclusive = no clear call, values can overlap the other calls
Vc quorum ag: inducers of Vibrio cholerae quorum light production without autoinducers. V. cholerae BH1578 lux reporter, luminescence, 6 h. activation, % at 18.7 µM. actives 0.16% (n = 350,000). AID 588436; in the data active = activation mostly above about 9.7%, no sharp cut-off; inconclusive = no clear call, values can overlap the other calls; inactive = mostly below about 3.7%
Mtb BioA inh: inhibitors of Mycobacterium tuberculosis BioA enzyme. inhibition, % at 9.99 µM. actives 0.096% (n = 360,000). purified M. tuberculosis BioA enzyme, plate reader; in the data active = inhibition above about 40%; inconclusive = no clear call, values can overlap the other calls
TcdB inh: blocks C. difficile toxin B glycohydrolase activity; actives 0.24% (n = 350,000); TcdB glycohydrolase enzymatic assay, plate reader; P18177; AID 652162; inhibition, % at 9.99 µM; in the data active = inhibition above about 10%
A number is an active result; - = inactive; ? = inconclusive; . = no result given; ! = a repeat was not active.

SMILES | FadD28 FP inh | Vc quorum ag | Mtb BioA inh | TcdB inh
CC(C)NC(=O)Nc1ccc2c(c1)C(=O)N([C@@H](C)CO)C[C@H](C)[C@@H](CN(C)C(=O)NC(C)C)OCCCC[C@H](C)O2 | . | . | - | -
COc1ccc(Cl)cc1NC(=O)Cn1c(NCCO)nc2ccccc21 | - | - | - | 27
COc1cc(/C=C2\SC(=Nc3ccccc3)NC2=O)cc(Cl)c1O | - | - | - | -
C/C(=N\NC(=O)c1ccccc1O)c1c(O)n(C2CCCCC2)c(=O)[nH]c1=O | 12 | - | - | -
CO[C@@H]1CN(C)C(=O)c2cc(NC(=O)NC(C)C)ccc2OC[C@H](C)NC[C@H]1C | . | . | - | .
COc1ccc(C(=O)N/N=C\c2ccoc2)cc1 | - | - | - | -
Cc1ccc(NC(=O)CNc2ccccc2N2CCCC2=O)cc1S(=O)(=O)N1CCCCC1 | 42 | - | - | -
C=CCn1c(-c2cccc(OCC)c2)n[nH]c1=S | - | - | - | -
Cc1ccccc1N/N=C/c1ccc(C#N)cc1 | - | 59.9 | . | -
Cc1cc(=O)n2nc(N3CCCC(C(=O)N4CCc5ccccc54)C3)sc2n1 (configuration not stated) | - | 17 | - | .
CCCNC(=O)N[C@@H]1CC[C@@H](CC(=O)N2CCN(C)CC2)O[C@@H]1CO | . | . | - | -
COc1ccc(Cl)cc1NC(=S)NC1CCCC1 | - | - | - | 14.6
C/C=C/c1ccc2c(c1)O[C@@H](CN(C)C(=O)Nc1cc(F)ccc1F)[C@H](C)CN([C@@H](C)CO)S2(=O)=O | . | . | - | -
Cc1cc(/C=C2\SC(=S)NC2=O)c(C)n1-c1cccc(O)c1 | 17 | - | . | -
CC(C)(C)c1ccc(NC(=O)Nc2ccc(OCC(=O)N3CCOCC3)cc2)cc1 | 24.6 | - | . | -
CC(C)N1CCc2c(sc(NC(=O)c3cc4cc([N+](=O)[O-])ccc4s3)c2C(N)=O)C1 | 14 | - | - | -
COc1cc2cc3c(N)c(C(=O)Nc4sc(C)c(C)c4C#N)sc3nc2cc1OC | 11 | - | - | .
CC(C)(C)c1nnc(NS(=O)(=O)c2cc(Cl)ccc2Cl)s1 | - | - | - | -
O=C(Nc1ccccc1F)N1C[C@@H]2[C@H](c3ccccc31)[C@@H](CO)N2C(=O)c1ccccn1 | . | . | - | -
Cc1cccc(-n2nnc(C(=O)NCc3ccccc3Cl)c2N)c1 | - | - | - | 11
C[C@@H]1CN([C@H](C)CO)C(=O)Cc2cc(NS(=O)(=O)c3cn(C)cn3)ccc2O[C@@H]1CN(C)Cc1ccc(C(=O)O)cc1 | . | . | - | -
CC(C)NC(=O)N(C)C[C@@H]1Oc2cc(C#CC(C)(C)O)ccc2S(=O)(=O)N([C@H](C)CO)C[C@@H]1C | . | . | - | -
CN1C(=O)c2cc(NC(=O)c3cccc(F)c3)ccc2OC[C@H]2O[C@H](CC(=O)NCC3CCCCC3)CC[C@@H]21 | . | . | - | 11
O=C(CC(F)(F)F)N1C[C@H]2[C@@H](c3ccccc31)[C@@H](CO)N2C(=O)c1cccnc1 | . | . | - | -
O=C(CN1CCN(Cc2ccccc2)CC1)NCc1ccc(Cl)cc1 | - | - | - | -
SMILES | FadD28 FP inh | Vc quorum ag | Mtb BioA inh | TcdB inh
Cc1ccc(C2=NS(=O)(=O)N(C)C(C(=O)NCc3ccc4c(c3)OCO4)=C2)cc1 | - | - | - | -
O=C1CS(=O)(=O)N(Cc2cccc(F)c2)c2ccc(Br)cc21 | - | - | - | -
Cc1cccc(NC(=O)CN2C(=O)N/C(=C\c3ccccc3OCc3ccc(C(=O)O)cc3)C2=O)c1 | 42 | - | - | -
Cc1cccc(NC(=S)NC2CCCC2)c1 | - | - | . | .
O=C(CC(=O)N/N=C/c1ccc(O)cc1)N/N=C/c1ccc(O)cc1 | - | - | - | 24.4
CCOC(=O)Nc1ccc(OC(=O)Oc2ccc(NC(=O)OCC)cc2)cc1 | - | - | . | 12
COc1ccc(CCCc2nnc(SCC(=O)N/N=C\c3ccc(O)c(OC)c3)o2)cc1C | - | - | - | .
Cc1ccc(CNC(=O)c2nnn(-c3cccc(C)c3)c2N)cc1 | - | - | . | .
CC(SCc1cc(=O)n2c([nH]c3ccccc32)c1C#N)C(=O)O (configuration not stated) | 10 | - | - | -
c1ccc2oc(-c3[nH]ncc3CN(Cc3ccncc3)CC3CCCO3)cc2c1 (configuration not stated) | - | - | - | -
O=C(O)CCCN1C(=O)/C(=C/C=C/c2ccco2)SC1=S | 19 | - | . | -
CCCNC(=O)Nc1ccc2c(c1)C(=O)N(C)[C@@H]1CC[C@H](CC(=O)NC3CCC3)O[C@H]1CO2 | . | . | - | 19
CC(=O)N(C)C[C@H]1[C@@H](c2ccc(C#CC(C)C)cc2)[C@@H](CO)N1C(=O)C1CCC1 | . | . | . | -
COCC#Cc1ccc2c(c1)O[C@@H](CN(C)C(=O)CC1CC1)[C@H](C)CN([C@@H](C)CO)S2(=O)=O | . | . | - | 13
CCCNC(=O)Nc1ccc2c(c1)C(=O)N(C)[C@H]1CC[C@H](CC(=O)NC3CCC3)O[C@@H]1CO2 | . | . | - | 14
CC(=O)c1cccc(NC(=S)NC2CCCCCCC2)c1 | 14 | - | - | -
Cc1cccc(C(=O)NC2CCN(CC(=O)Nc3ccc4c(c3)OCO4)CC2)c1 | - | - | - | -
C/C=C/c1ccc2c(c1)[C@@H]1[C@@H](CCN1S(=O)(=O)c1ccccc1C)[C@H](CO)N2 | . | . | . | -
CCOc1cc(/C=C2/NC(=O)N(CC(=O)Nc3cccc(C)c3)C2=O)ccc1O | 16 | - | - | .
Clc1ccc(-c2cnc(Oc3ccccc3)nc2)cc1 | - | - | . | .
Nc1nc(Nc2ccc(Cl)cc2)n[nH]1 | - | - | - | .
COc1ccccc1CNC(=O)c1n[nH]c2ccccc12 | - | - | - | -
O=C(/C=C/c1ccc(O)cc1)c1ccccc1 | - | - | . | 15
COC(=O)Nc1ccc(S(=O)(=O)N2CCCC(C(=O)O)C2)cc1 (configuration not stated) | - | - | . | -
CCC(=O)N1C[C@H](C)[C@@H](OC)CN(C)C(=O)c2ccc(NC(=O)C3CCOCC3)cc2OC[C@@H]1C | . | . | . | -
SMILES | FadD28 FP inh | Vc quorum ag | Mtb BioA inh | TcdB inh
COc1ccc(C(=O)Oc2ccc(/C=N/Nc3ccc(Cl)c(C(=O)O)c3)cc2OC)cc1 | 9.5 | - | - | -
OC(CCCN1CCCCC1)(c1ccccc1)c1ccccc1 | - | - | - | -
CCOC(=O)Nc1ccc(Oc2ccccc2)cc1 | - | - | - | .
Cc1cc2c(c(=O)n1Cc1cccnc1)C(c1ccccc1)C(C#N)=C(N)O2 (configuration not stated) | - | - | 48 | .
COc1ccc(C(=O)/C=C/c2ccc(O)cc2)c(O)c1CC=C(C)C | - | - | - | -
Oc1ccc2c(ccc3[nH]cnc32)c1 | - | - | . | 16.9
CCCNC(=O)C[C@@H]1CC[C@H]2[C@@H](COC[C@@H](O)CN2C(=O)Nc2ccccc2OC)O1 | . | . | - | -
O=C(Nc1ccccc1F)N1C[C@H]2[C@@H](c3ccccc31)[C@@H](CO)N2C(=O)C1CCCC1 | . | . | - | -
Cc1noc(C)c1NC(=O)N(C)C[C@@H]1Oc2ccc(NC(=O)C3CCCCC3)cc2C(=O)N([C@@H](C)CO)C[C@H]1C | - | - | - | 13!
O=C(C[C@H]1C[C@H]2c3cc(NC(=O)c4ccc5c(c4)OCO5)ccc3O[C@H]2[C@@H](CO)O1)NCc1ccccn1 | . | . | - | -
C[C@H](CO)N1C[C@H](C)[C@@H](CN(C)C(=O)Nc2ccc(C(F)(F)F)cc2)Oc2c(cccc2N(C)C)C1=O | - | - | - | 14

Compound activity deposited in PubChem by Broad Institute.
